PubChem BioAssay (NCI)
Values joined by “and” are separate entries in the source; they are usually repeats but may differ in a detail not shown here. Identical values can stand only once. About 83,000 compounds went through this panel and 20% of them were active in at least one assay; those are over-represented in the sample as a whole.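 How to read the values: 0–100, growth inhibition (40 = 60% inhibited); 0, no net growth; -100 to 0, cell death (-40 = 40% of starting cells died; -100 = all dead).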 Active and inactive are the calls of the source. The calls were made as follows: active = growth percent below 10; inactive = the rest.

How the values were obtained:
Experiment in all cases: NCI-60 one-dose screen, 48 h (100 = growth as untreated, 0 = no growth, -100 = all killed)
[1] = test system: SK-MEL-2 melanoma; settings: 10 µM unless noted
[2] = test system: EKVX NSCLC; settings: 10 µM unless noted
[3] = test system: UO-31 renal; settings: 10 µM unless noted
[4] = test system: TK-10 renal
[5] = test system: ACHN renal; settings: 10 µM unless noted
[6] = test system: CAKI-1 renal; settings: 10 µM unless noted
[7] = test system: CCRF-CEM leukemia; settings: 10 µM unless noted
[8] = test system: MOLT-4 leukemia; settings: 10 µM unless noted
[9] = test system: SN12C renal
[10] = test system: A498 renal; settings: 10 µM unless noted

Measured: growth

CCN1/C(=C\c2cc[n+](CC)c3ccccc23)C=Cc2ccccc21
inactive: [2] 15.8% | [3] 11.4% | [4]; 10 µM unless noted 22.3% | [5] 15.2% | [6] 53.9% | [7] 28.1% | [8] 13.2%
active: [1] 0.604%

Cc1ccc2nc(-[n+]3cc4ccccc4cc3C)ccc2c1
inactive: [2] 62% | [9]; 10 µM unless noted 13.2% | [3] 88.8% | [4]; 10 µM unless noted 81.9% | [5] 103% | [6] 103% | [10] 52.5% | [7] 40% | [8] 44.7%

COc1cc(NS(C)(=O)=O)ccc1Nc1c2ccccc2nc2ccccc12
10.6% (inactive) [middle of 4 runs]: [9]; 10 µM
inactive: [2] 58.8% [2.5 µM] | [9]; 2.5 µM 17.7% | [3] 34.3% [2.5 µM] | [4]; 2.5 µM 66.1% | [6] 16.3% [2.5 µM]
active: [4]; 250 µM -95.2% and -100% | [5] 2.39% [2.5 µM] | [10] -7.27% [2.5 µM] | [7] 3.36% [2.5 µM] | [8] 1.03% [2.5 µM]

N#CSCc1c(Cl)cccc1Cl
inactive: [2] 103% | [9]; 10 µM unless noted 93.3% | [3] 40.2% | [4]; 10 µM unless noted 101% | [5] 49.9% | [6] 47.7% | [10] 85.1% | [7] 44.1% | [8] 90.9%

CC1OC(OC2C(OC3CCC4(C)C(CCC5(C)C4CC=C4C6CC(C)(C)CCC6(CO)C(O)CC45C)C3(C)C)OC(C(=O)O)C(OC3OC(COC4OC(CO)C(O)C(O)C4O)C(O)C(O)C3O)C2O)C(O)C(O)C1O (stereo not drawn)
active: [2] -74.8% | [9]; 10 µM unless noted -77.7% | [3] -88.7% | [4]; 10 µM unless noted -69.3% | [5] -100% | [6] -95.3% | [10] -88% | [7] -26.3% | [8] -67%

CC(=O)ON=C1C=CC(=C(C#N)c2ccccc2)C=C1
inactive: [1] 41.2% | [2] 82.7% | [3] 38% | [4]; 10 µM unless noted 21.1% | [5] 14% | [6] 19.9% | [7] 23.5% | [8] 40.8%

Oc1c(Cl)cc(Cl)c2cccnc12
inactive: [1] 80% and 60.3% | [2] 58.9% and 51.5% | [3] 42.8% and 24.9% | [4]; 10 µM unless noted 53% and 107% | [5] 42% | [6] 46.3% and 51.3% | [7] 31% and 36.4% | [8] 37.1% and 35.7%

O=C1c2ccccc2C(=O)N1c1ccccc1
inactive: [1] 128% | [2] 93% | [3] 89.1% | [4]; 10 µM unless noted 117% | [5] 99.5% | [6] 81.3% | [7] 114% | [8] 103%

CCN(CC)CC(C)(C)C(=O)/C=C/c1ccc(Cl)c(Cl)c1
active: [1] -33.2% | [3] -72% | [4]; 10 µM unless noted -34.7% | [5] -42.8% | [6] -32.3% | [7] 5.91% | [8] 2.21%
inactive: [2] 28.2%

COc1cc(/C=C(/C)C[N+](=O)[O-])ccc1O
inactive: [1] 96.9% | [2] 109% | [9]; 10 µM unless noted 86.3% | [3] 73.3% | [5] 95.9% | [6] 84.3% | [7] 56.9% | [8] 80.6%

c1ccc2c(c1)Nc1cc3ccccc3cc1N2
inactive: [1] 84% | [2] 56.4% | [3] 17.6% | [4]; 10 µM unless noted 93.3% | [5] 27% | [6] 38% | [7] 26.5% | [8] 20.9%

Cn1c2c(c3ccccc31)CCN1C[C@@H]3CCCC[C@H]3C[C@@H]21
inactive: [2] 26.3% | [3] 22.9% | [4]; 10 µM unless noted 32.2% | [5] 30.4% | [6] 18.9% | [7] 25.2% | [8] 31.3%
active: [1] -2.5%

COc1cc(/C=C/C(C)=O)ccc1O
inactive: [1] 105% | [2] 91.8% and 112% | [3] 66% and 88.4% | [4]; 10 µM unless noted 97.7% and 142% | [5] 95.9% and 95% | [6] 93.4% and 115% | [7] 28.4% and 78.1% | [8] 95.8% and 87.2%

CC(=O)Nc1cccc2cc(O)ccc12
inactive: [1] 125% and 101% | [2] 101% and 120% and 99.3% | [3] 94.6% and 89.5% and 75.1% | [4]; 10 µM unless noted 123% and 99.7% and 97.9% | [5] 104% and 109% and 100% | [6] 129% and 93.5% | [10] 99.2% and 108% and 109% | [7] 98.1% and 101% and 104% | [8] 111% and 108% and 98.5%

O=C(Nc1ccc(F)cc1)ON=C1CCCCC1
inactive: [1] 102% [100 µM] | [2] 111% [100 µM] | [3] 92.2% [100 µM] | [4]; 10 µM unless noted 101% [100 µM] | [5] 97.9% [100 µM] | [6] 79.3% [100 µM] | [10] 95.2% [100 µM] | [7] 97.2% [100 µM] | [8] 95.3% [100 µM]

O=[N+]([O-])c1ccc2c(N=Nc3ccc4ccccc4c3O)c(O)cc(S(=O)(=O)O)c2c1
inactive: [1] 102% | [2] 95.2% | [3] 62.6% | [4]; 10 µM unless noted 91.6% | [5] 78.7% | [6] 60.1% | [7] 63.6% | [8] 91.7%

Cc1ccc2c(ccc3c[n+]4c5ccccc5ccc4n32)c1
active: [1] -19.8% | [8] 8.93%
inactive: [2] 22.4% | [3] 51% | [5] 46.9% | [6] 67.8% | [10] 16% | [7] 19.2%

CC(C)(C)CC(C)(C)c1ccc(OCCSC(=N)N)cc1
active: [8] 9.3%
inactive: [1] 96.4% | [2] 51.8% | [3] 37.2% | [5] 69.1% | [6] 71.3% | [10] 60.2%

Oc1c(Br)c(Br)c(O)c(Br)c1Br
inactive: [1] 104% | [2] 112% | [4]; 10 µM unless noted 42.6% | [6] 92.5% | [10] 127% | [7] 15.8% | [8] 42.6%
active: [3] -80.4% | [5] -33.2%

NC(=S)N/N=C/c1ccc(Cl)s1
inactive: [2] 76.6% | [9]; 10 µM unless noted 101% | [3] 100% | [4]; 10 µM unless noted 105% | [5] 109% | [6] 98.1% | [10] 97.1% | [7] 94.6% | [8] 99.2%

O=C(Oc1cccc2cccnc12)c1ccccc1
inactive: [2] 91% and 107% | [3] 78.6% and 82% | [5] 96.5% and 104% | [6] 89.7% | [10] 117% | [7] 23.7% and 102% | [8] 80%

O=C(Nc1ccccc1)Oc1c(Cl)c(Cl)c(Cl)c(Cl)c1Cl
inactive: [2] 97.7% and 87.2% | [9]; 10 µM unless noted 99.4% and 92.7% | [3] 73.9% and 83.2% | [4]; 10 µM unless noted 100% | [5] 99.1% and 93.6% | [6] 93.1% and 89.7% | [10] 95.9% and 76.8% | [7] 93.6% and 101% | [8] 90.8% and 96.1%

CCCCCCCCCCCCCCNCc1ccccc1
inactive: [2] 93.4% | [9]; 10 µM unless noted 79% | [3] 62.4% | [4]; 10 µM unless noted 103% | [5] 90.9% | [6] 82.2% | [7] 60.5% | [8] 56.4%

O=[N+]([O-])c1ccc(N=Nc2ccc(O)cc2O)cc1
inactive: [2] 58.8% | [9]; 10 µM unless noted 67.2% | [3] 58.5% | [4]; 10 µM unless noted 77.9% | [5] 55.5% | [6] 56% | [7] 33.2% | [8] 36.7%

O=C1c2cccnc2-c2nccc3c2c1nc1cc(Br)ccc13
11.5% (inactive) and -70.9% (active): [9]; 10 µM unless noted
active: [3] -80% and -93% | [5] -72.9% and -92.1% | [6] -49.6% and -90.7% | [10] -52% and -78.4% | [7] -26.3% and -4.46% | [8] -39.5% and -31%
32% (inactive) and -81.4% (active): [2]
44.5% (inactive) and -98.9% (active): [4]; 10 µM unless noted

CCOC(=O)/C(=C\c1ccc(-c2ccccc2)cc1)C(C)=O
inactive: [2] 99.2% | [9]; 10 µM unless noted 89.9% | [3] 82.7% | [5] 104% | [6] 98.7% | [10] 92.2% | [7] 107% | [8] 107%

NC(N)=N/N=C/c1ccc([N+](=O)[O-])o1
inactive: [2] 122% | [9]; 10 µM unless noted 86.6% | [3] 88.8% | [5] 92.8% | [6] 106% | [10] 105% | [7] 87.9% | [8] 103%

O=C(/C=C/c1cccc(Cl)c1)c1ccccc1
inactive: [2] 93.5% | [9]; 10 µM unless noted 92.3% and 81% | [3] 77.7% and 70% | [4]; 10 µM unless noted 84.8% | [5] 90.7% and 81.5% | [6] 90.8% and 75.4% | [10] 79.7% and 102% | [7] 74.1% and 63.7% | [8] 90.7% and 86.1%

N#CC1C(=O)SC2c3ccccc3C(=O)c3ccccc3C12 (stereo not drawn)
inactive: [2] 107% | [9]; 10 µM unless noted 101% | [3] 89.5% | [5] 114% | [6] 88% | [10] 105% | [7] 95% | [8] 99.6%
